{"source": "PubChem BioAssay (EPA / NIEHS)", "note": "Calls of active or inactive are those of the source. The calls were made as follows: active = hit-call score of the fitted dose curve at least 0.9, where 1 is the maximum; inactive = score below 0.9."}
{"test": "ATG_NRF2_ARE_CIS: Attagene CIS-FACTORIAL HepG2 Assay for human Nuclear Factor Erythroid 2 Related Factor 2 (NFR2) response to Antioxidant Response Elements (ARE) (AID 2282992)", "details": "HepG2 Attagene ARE/NRF2 reporter, transcription factor activity; actives raise or lower the signal", "protocol": "ATG_CIS is a cell-based, multiplexed-readout assay that uses HepG2, a human liver cell line, with measurements taken at 24 hours after chemical dosing in a 24-well plate.ATG_NRF2_ARE_CIS is one of 52 assay component(s) measured or calculated from the ATG_CIS assay. It is designed to make measurements of mRNA induction, a form of inducible reporter, as detected with fluorescence intensity signals by Reverse transcription polymerase chain reaction (RT-PCR) and Capillary electrophoresis technology.Data from the assay component ATG_NRF2_ARE_CIS was analyzed into 1 assay endpoint. This assay endpoint, ATG_NRF2_ARE_CIS, was analyzed with bidirectional fitting relative to DMSO as the negative control and baseline of activity. Using a type of inducible reporter, measures of mRNA for gain or loss-of-signal activity can be used to understand the reporter gene at the transcription factor-level as they relate to the gene NFE2L2. Furthermore, this assay endpoint can be referred to as a primary readout, because this assay has produced multiple assay endpoints where this one serves a reporter gene function. To generalize the intended target to other relatable targets, this assay endpoint is annotated to the dna binding intended target family, where the subfamily is basic leucine zipper.\nHuman liver HepG2 cells are transiently transfected with multiple reporter transcription units (MRTUs) in 6-well plates using FuGene 6 reagent (Roche; 3 ml FuGene/1 mg DNA). The MRTU constructs are regulated by a cis-regulating element (promoter). […] A major difference between the CIS and TRANS system is that in CIS activities of endogenous TFs are measured, whereas the TRANS assay evaluates changes in activities of exogenous, chimeric NR-Gal4 proteins. […] At the end of 24 hour incubation, total RNA was isolated using TriZol reagent (Invitrogen). The isolated RNA is then reverse-transcribed using oligo(dT) primer and Mo-MLV reverse transcriptase (Invitrogen) with DNAse I (Ambion) treatment for 30 min. The one-tenth of the produced cDNA was amplified by PCR using Taq DNA polymerase (Invitrogen) and two reporter sequence-specific primers. The PCR products were fluorescently labeled by primer extension with 6-arboxyfluorescein (6-FAM) 5'-labeled reporter sequence-specific primer (2 min at 95 C, 20 s at 68 C and 10 min at 72 C) and these products were digested with 5U of HpaI (New England Biolabs) for 2h at 37 C. The fragments were purified using Qiaquick PCR columns (Qiagen), analyzed on an ABI 3130xL genetic analyzer (Applied Biosystems) with peak positions identified by using a set of X-rhodamine (ROX)-labeled MapMarker1000 molecular weight standards (BioVentures). The raw capillary electrophoresis data was processed using Attagraph software (Attagene)."}
{"smiles": "C[Si](Cl)(Cl)CCC(F)(F)C(F)(F)C(F)(F)C(F)(F)C(F)(F)C(F)(F)F", "outcome": "inactive"}
{"smiles": "CN(C)C(C)(C)CO", "outcome": "inactive"}
{"smiles": "O=C(Cl)C(F)(F)C(F)(F)C(F)(F)C(F)(F)C(F)(F)C(F)(F)F", "AC50": "154 µM (active)"}
{"smiles": "CCN(CC)c1ccc(N=Nc2ccccc2)cc1", "AC50": "3.86 µM (active)"}
{"smiles": "OCCCC(F)(F)C(F)(F)C(F)(F)C(F)(F)C(F)(F)C(F)(F)C(F)(F)C(F)(F)F", "outcome": "inactive"}
{"smiles": "CCOC(=O)CCC(C)=O", "outcome": "inactive"}
{"smiles": "OCC(F)(F)C(F)(F)C(F)(F)CO", "outcome": "inactive"}
{"smiles": "O=C1c2c(O)ccc(Nc3ccc(CCO)cc3)c2C(=O)c2c([N+](=O)[O-])ccc(O)c21", "AC50": "6.59 µM (active)"}
{"smiles": "NCC(F)(F)C(F)(F)C(F)(F)C(F)(F)C(F)(F)C(F)(F)F", "outcome": "inactive"}
{"smiles": "CC(O)C#CC(C)O", "note": "(stereo not given)", "AC50": "24.9 µM (active)"}
{"smiles": "CCOC(OCC)OCC", "outcome": "inactive"}
{"smiles": "CCC/C=C/CO", "outcome": "inactive"}
{"smiles": "O=S(=O)(O)CCC(F)(F)C(F)(F)C(F)(F)C(F)(F)F", "outcome": "inactive"}
{"smiles": "O=C(O)C(F)(F)C(F)(F)C(F)(F)C(F)(F)C(F)(F)C(F)(F)C(F)F", "AC50": "100 µM (active)"}
{"smiles": "Oc1ccc(C2(c3ccc(O)c(C4CCCCC4)c3)CCCCC2)cc1C1CCCCC1", "AC50": "6.2 µM (active)"}
{"smiles": "CCCC(=O)OCC(COC(=O)CCC)OC(=O)CCC", "outcome": "inactive"}
{"smiles": "Cc1ccc([N+](=O)[O-])c(C)c1", "outcome": "inactive"}
{"smiles": "O=C=NCc1cccc(CN=C=O)c1", "outcome": "inactive"}
{"smiles": "C=CC(=O)OCC(F)(F)C(F)(F)C(F)(F)C(F)(F)C(F)(F)C(F)(F)C(F)(F)C(F)F", "AC50": "58.2 µM (active)"}
{"smiles": "CCCCCCCCCCCCCCCCC", "outcome": "inactive"}
{"smiles": "CCN=C1C=CC(=C(c2ccc(N(CC)CC)cc2)c2ccc(N(CC)CC)cc2)c2ccccc21", "AC50": "0.0811 µM (active)"}
{"smiles": "COc1ccccc1C=O", "outcome": "inactive"}
{"smiles": "OCCCCl", "outcome": "inactive"}
{"smiles": "Nc1cccnc1N", "AC50": "17.9 µM (active)"}
{"smiles": "CO[Si](C)(CCC(F)(F)C(F)(F)C(F)(F)C(F)(F)C(F)(F)C(F)(F)F)OC", "outcome": "inactive"}
{"smiles": "O=C(O)CCC(F)(F)C(F)(F)C(F)(F)F", "outcome": "inactive"}
{"smiles": "CC(C)(C)c1cc(Cc2cc(C(C)(C)C)c(O)c(C(C)(C)C)c2)cc(C(C)(C)C)c1O", "outcome": "inactive"}
{"smiles": "O=S(=O)(OCC(F)(F)F)C(F)(F)C(F)(F)C(F)(F)C(F)(F)F", "AC50": "45.6 µM (active)"}
{"smiles": "O=c1[nH]cccc1O", "outcome": "inactive"}
{"smiles": "CSc1ccc(O)cc1C", "outcome": "inactive"}
{"smiles": "CC(=O)c1ccccc1N", "outcome": "inactive"}
{"smiles": "NS(=O)(=O)C(F)(F)C(F)(F)C(F)(F)C(F)(F)C(F)(F)C(F)(F)F", "outcome": "inactive"}
{"smiles": "CCCCC(CC)COC(=O)c1ccc(N(C)C)cc1", "note": "(stereo not given)", "AC50": "27.4 µM (active)"}
{"smiles": "CC(C)OC=O", "outcome": "inactive"}
{"smiles": "O=C(O)C(F)(F)C(F)(F)C(F)(F)OC(F)(F)F", "outcome": "inactive"}
{"smiles": "CC(C)Nc1ccc(NC(C)C)c2c1C(=O)c1ccccc1C2=O", "AC50": "2.85 µM (active)"}
{"smiles": "CC(C)(C)c1cc(CCC(=O)NCCCCCCNC(=O)CCc2cc(C(C)(C)C)c(O)c(C(C)(C)C)c2)cc(C(C)(C)C)c1O", "outcome": "inactive"}
{"smiles": "CC(C)C(=O)OCc1ccccc1", "outcome": "inactive"}
{"smiles": "CCOC(=O)C1CC(=O)C(=C(O)C2CC2)C(=O)C1", "note": "(stereo not given)", "outcome": "inactive"}
{"smiles": "CCCCCC/C=C/CCCCCCCC(=O)O", "outcome": "inactive"}
